Data as given in PubChem BioAssay AID623911 (Vanderbilt High Throughput Screening Facility, 2012).
About 770 (37%) of roughly 2,100 compounds were called active. This is one part of the list. A number with no mark means an inactive call.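 Rule for the calls: active = by-eye trace score of 1 for enhancers or -1 for inhibitors, so actives lie on both sides (some results past the limit were not filed as active); inactive = score 0, or 3 fluorescent, or 4 baseline rise.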

Target: G protein-activated inward rectifier potassium channel 2 (Homo sapiens) + G protein-activated inward rectifier potassium channel 1 (Homo sapiens) (UniProt P48051+P48549)
Experiment: GIRK1/2 thallium flux modulators, retest, confirmation, cell-based, HEK293 rmGlu8/hGIRK1/2, FluoZin-2 (AID 623911)
Settings: HEK293 rmGlu8/hGIRK1/2, thallium flux FluoZin-2; actives lie on both sides; glutamate co-added at its EC20 level

G protein-activated inward rectifier potassium channel 2 (Homo sapiens) + G protein-activated inward rectifier potassium channel 1 (Homo sapiens), sequence (P48051 whole entry, looked up): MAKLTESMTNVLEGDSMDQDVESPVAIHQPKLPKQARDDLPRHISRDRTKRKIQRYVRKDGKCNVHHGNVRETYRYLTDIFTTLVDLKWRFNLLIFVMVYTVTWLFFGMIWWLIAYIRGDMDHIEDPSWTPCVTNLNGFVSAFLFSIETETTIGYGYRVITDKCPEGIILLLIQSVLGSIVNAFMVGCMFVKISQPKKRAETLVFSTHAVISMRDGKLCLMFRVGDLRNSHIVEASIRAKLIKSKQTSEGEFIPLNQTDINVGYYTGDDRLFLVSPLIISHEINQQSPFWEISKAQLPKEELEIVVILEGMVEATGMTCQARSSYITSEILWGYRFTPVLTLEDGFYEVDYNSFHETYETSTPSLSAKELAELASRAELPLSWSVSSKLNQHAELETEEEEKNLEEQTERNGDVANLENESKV
G protein-activated inward rectifier potassium channel 2 (Homo sapiens) + G protein-activated inward rectifier potassium channel 1 (Homo sapiens), sequence (P48549 whole entry, looked up): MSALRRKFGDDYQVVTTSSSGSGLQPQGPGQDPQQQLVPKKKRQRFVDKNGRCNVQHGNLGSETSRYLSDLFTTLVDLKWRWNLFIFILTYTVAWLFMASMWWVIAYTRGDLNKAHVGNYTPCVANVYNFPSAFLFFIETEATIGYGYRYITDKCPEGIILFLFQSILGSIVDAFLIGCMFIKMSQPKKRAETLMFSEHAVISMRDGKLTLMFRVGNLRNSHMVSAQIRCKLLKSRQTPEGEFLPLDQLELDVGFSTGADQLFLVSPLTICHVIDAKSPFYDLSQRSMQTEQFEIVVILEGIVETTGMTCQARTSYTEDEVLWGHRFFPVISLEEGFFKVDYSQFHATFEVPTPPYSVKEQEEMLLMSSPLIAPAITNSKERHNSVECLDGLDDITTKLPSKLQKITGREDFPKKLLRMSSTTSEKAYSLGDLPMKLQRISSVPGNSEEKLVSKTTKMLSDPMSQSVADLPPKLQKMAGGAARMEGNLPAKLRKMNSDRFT

Row | SMILES | manual score
1 | COc1ccc(-n2nnnc2SCC(=O)N2CCOCC2)cc1 | -0.5
2 | CC1=C(n2nnc3ccccc32)C(c2ccccc2)C(C#N)=C(N)O1 (configuration not stated) | 0
3 | COC(=O)c1ccccc1NC(=S)NC(=O)c1ccc(C)cc1 | 1 (active)
4 | CCOc1ccc2nc(NC(=O)C(CC)Sc3nc(C)cc(=O)[nH]3)sc2c1 (configuration not stated) | 0
5 | O=C(COC(=O)c1cccc(N2C(=O)c3ccccc3C2=O)c1)Nc1ccccc1 | 0
6 | c1cn(CC2(Cn3ccnc3)COC2)cn1 | 0
7 | NC(=O)CSc1ncnc2c1cnn2Cc1ccccc1 | 0
8 | CC(C)CC(=O)NC(=S)Nc1nc(-c2cccc3ccccc23)cs1 | 0
9 | CCCCn1c(SCC(=O)Nc2ccc(OC)cc2)nc2ccc(N3CCOCC3)cc2c1=O | 0
10 | C/C(=N\NC(=O)c1cccc(F)c1)c1ccc(Br)s1 | 1 (active)
11 | Cc1ccccc1-n1nnc2c(=O)oc3ccccc3c21 | 0
12 | C/C(=N\NC(=S)NC(C)C)c1ccc(Cl)s1 | 1 (active)
13 | Cc1ccc(S(=O)(=O)c2c(C)cc(C)nc2Cl)c(C)c1 | 0
14 | O=C(NNc1ncc(C(F)(F)F)cc1Cl)c1c(Cl)cccc1Cl | 0
15 | CO/N=C(\Cn1ncc(N2CCCC2)c(Br)c1=O)c1ccc(Cl)cc1 | -1 (active)
16 | S=C(NCc1cccs1)Nc1cccc(Cl)c1 | 1 (active)
17 | Cn1c(CNc2nc3ccccc3n2CCN2CCCCC2)nc2ccccc21 | -1 (active)
18 | S=C(Nc1ccccc1Cl)Nc1ccc(Cl)cc1Cl | 1 (active)
19 | CCCOC(=O)c1ccc(NC(=O)c2ccoc2C)cc1 | 0.5
20 | O=C(c1ccc(-c2ccccc2)cc1)N1CCN(c2ncccn2)CC1 | 0
21 | CN1CCN(Cc2cccc(Oc3ccc(Cl)cc3)c2)CC1 | 0
22 | O=C(Nc1ccc(SC(F)F)cc1)C12CCC(CC1)C2 | 1 (active)

Row | SMILES | manual score
23 | CC1(C)Cc2ccccc2C(/C(=N\Nc2cccc(Cl)c2)C(N)=O)=N1 | 0
24 | CCc1cc(-c2n[nH]c(C)c2-c2nc3ccccc3n2C)c(O)c(CN2CCN(C)CC2)c1O | -1 (active)
25 | CC(C)N(C(=O)CSc1ncnc2sc(-c3ccccc3)cc12)C(C)C | 0
26 | COCCCN(C(=S)Nc1cccc(Cl)c1)C(C)c1ccncc1 (configuration not stated) | 0
27 | CN1CCN(S(=O)(=O)c2cccc(S(=O)(=O)c3cccc(S(=O)(=O)N4CCN(C)CC4)c3)c2)CC1 | 0
28 | O=C1NC(=S)/C(=C\c2ccc(-c3ccccc3Cl)o2)S1 | 3
29 | CC(C)N(C(=O)CN(C#N)c1nc(N(C)C)nc(N(C)C)n1)c1ccccc1 | 0
30 | Cc1cc(C(F)(F)F)c2c(=O)[nH]c(=O)n(Cc3ccccc3)c2n1 | 0
31 | CCOc1ccc(NC(=O)CCC(=O)c2ccc(-c3ccccc3)cc2)cc1 | 0
32 | O=C(CSc1cccc2cccc(Cl)c12)NCc1cccs1 | 0
33 | COC(=O)c1ccc(C(=O)NC(=S)Nc2nc3c(s2)CCCC3)cc1 | 1 (active)
34 | O=C(C1CCN(S(=O)(=O)c2cccc3cccnc23)CC1)N1CC=C(c2ccccc2)CC1 | -1 (active)
35 | CC(C)c1nc(N2CCN(C(=O)c3ccccc3)CC2)c(C#N)c2c1COC(C)(C)C2 | -1 (active)
36 | COC(=O)C1=NN(C(=O)c2ccc(Cl)cc2)C(O)(c2ccccc2)C1 (configuration not stated) | 1 (active)
37 | O=C(NC(=S)Nc1cccc(Cl)c1N1CCCCC1)c1ccco1 | 0
38 | CCOC(=O)CSc1nc2c(sc3ccccc32)c(=O)n1CCCN1CCOCC1 | -1 (active)
39 | CC(/C=C\c1cccnc1)=C/C(=O)O | 0
40 | CCC(=O)c1ccc(N2CCN(C(=O)c3cc([N+](=O)[O-])ccc3N3CCN(C)CC3)CC2)c(F)c1 | 0
41 | Cc1cc(=O)n2[nH]c(C)c(-c3ccccc3)c2n1 | 0.5
42 | CC(Oc1ccc(Cl)cc1Cl)C(=O)NC(=S)N1CCc2ccccc21 (configuration not stated) | 1 (active)
43 | CCCCNc1c2c3c(cccc3n(C)c1=O)C(=O)c1ccccc1-2 | 3
44 | Cc1ccccc1C(=O)NC(=S)Nc1sc2c(c1C#N)CCCC2 | 0

Row | SMILES | manual score
45 | CC(/C=N/n1c(COc2ccccc2)n[nH]c1=S)=C\c1ccccc1 | 0
46 | CC1=C(C)C(c2ccccc2)NC(=S)N1 (configuration not stated) | 0
47 | Fc1ccc(NC(=S)N/N=C/c2cccc(Br)c2)c(F)c1 | 0
48 | Cc1ccc(-n2nc(-c3cccs3)cc2C(=O)NCC2CCCO2)c(C)c1 (configuration not stated) | -1 (active)
49 | COC(=O)c1c(NS(=O)(=O)Cc2ccccc2)sc2c1CCCC2 | 1 (active)
50 | O=C(N1CCCCC1)N1CCN(C(=O)N(c2ccccc2)c2ccccc2)CC1 | 0
51 | O=C(O)CCCCCNc1nc2ncn(Cc3ccccc3)c2c(=O)[nH]1 | 0
52 | CCSc1ccccc1C(=O)Nc1cccnc1 | 0
53 | CCCn1c(=O)c2ccccc2n2c(SCc3nc4ccccc4s3)nnc12 | 0
54 | CCCCOC(=O)c1ccc(NC(=S)NC(=O)c2c(Cl)cnn2C)cc1 | 0
55 | N[C@@H](Cc1ccccc1)c1nnc(SCc2ccccc2F)o1 | 0
56 | O=C(Oc1c(Cl)cc(Cl)c2cccnc12)c1cccc([N+](=O)[O-])c1 | 1 (active)
57 | O=C(NC(=S)Nc1ccc(N2CCCCC2)c(Cl)c1)c1cccs1 | 0
58 | CCNc1nnc(-c2ccc(C)cc2)o1 | -0.5
59 | Cc1ccn2c(NC3CCCCC3)c(C(C)C)nc2c1 | -1 (active)
60 | Cc1ccccc1C(=O)NNC(=S)NC(=O)COc1ccccc1 | 1 (active)
61 | CCOC(=O)CN(C(=O)CSc1nnc(Cc2ccccc2)n1-c1ccc(C)cc1)c1ccccc1 | -1 (active)
62 | Cc1nc(N2CCN(C(=O)COc3ccccc3)CC2)c2c(C)c(C)sc2n1 | -0.5
63 | COc1ccccc1/C=C/C=N\N1CCN(Cc2ccccc2Cl)CC1 | 0
64 | CCCCCCc1cc2cc(-c3nnc(-c4cc(OC)c(OC)c(OC)c4)o3)c(=O)oc2cc1O | 3
65 | Cc1ccccc1C(=O)Nc1ccccc1C(=O)N/N=C\c1ccco1 | 1 (active)
66 | CCc1ccc(/C=C/C(=O)c2cc(Br)ccc(=O)c2O)cc1 | 1 (active)

Row | SMILES | manual score
67 | CCN(CC)CCCn1c(=S)[nH]c2cc(Cl)ccc2c1=O | 0
68 | CN(C)CCCOc1nc2c(c(=O)n(C)c(=O)n2C)n1C | 0
69 | CCCC(=O)Nc1ccccc1N1CCN(C(=O)c2ccccc2)CC1 | -0.5
70 | CCSc1nnc(NC(=O)NC(CC)(C(F)(F)F)C(F)(F)F)s1 | 1 (active)
71 | O=C(NC(=S)Nc1ccc(N2CCOCC2)cc1)c1ccco1 | 0
72 | CC(Oc1ccc2ccccc2c1)C(=O)NNC(=S)NC(=O)c1ccco1 (configuration not stated) | 1 (active)
73 | CCCCCCCCCn1c2c(c(=N)c3c1CCC3)CCC2 | -1 (active)
74 | COC(=O)Nc1nnc(Cc2ccc(Cl)cc2)s1 | 0
75 | CCCn1nnc(NC(=O)COc2ccc(C3CCCCC3)cc2)n1 | 0
76 | Cc1cc(NC(=O)c2c(F)cccc2Cl)n(-c2nc3ccccc3[nH]2)n1 | 0
77 | C=C(C)CNC(=S)Nc1nc2c(cc1C(=O)OCC)CCCC2 | 1 (active)
78 | N=C1/C(=C/c2cccs2)C(=O)N=C2SN=C(SCc3ccccc3)N12 | 1 (active)
79 | C/C(N)=C(/C#N)C(=O)CSc1nc2cc(Cl)ccc2c(=O)n1-c1ccc(C)cc1 | 0
80 | COC(=O)c1c(NC(=O)CSc2nnc(-c3cccnc3)n2Cc2ccco2)sc(C)c1C | -0.5
81 | COc1ccc2nc(/N=C/c3c(C)[nH]n(-c4ccc(C)cc4C)c3=O)sc2c1 | 1 (active)
82 | Cc1ccc(NC(=O)c2ccc(COc3ccc4c(c3)CCC4)cc2)c(C)c1 | 0
83 | C=CCn1c(N)c(C(=O)OC(C)(C)C)c2nc3ccccc3nc21 | 0
84 | c1ccc(-c2nnc3ccc(N4CCCC4)nn23)cc1 | 0
85 | O=C(CSc1nc(-c2ccc(F)cc2)cs1)N1CCOCC1 | 0
86 | COc1ccc(S(=O)(=O)NCCC(=O)NC2CCCCCCC2)cc1 | 0
87 | Cc1ccc(C(=O)NC2(C(F)(F)F)N=C3SCCN3C2=O)cc1 (configuration not stated) | 0
88 | S=c1[nH]nc(CSCc2ccc(Cl)cc2Cl)n1-c1ccccc1 | 0

Row | SMILES | manual score
89 | CCN(CC)CC(O)COCCC12CC3CC(CC(C3)C1)C2 (configuration not stated) | -1 (active)
90 | COc1ccc(OC)c(NC(=O)C2CC(=O)N(c3ccc(Br)cc3)C2)c1 (configuration not stated) | 0
91 | O=C(NNc1nc2ccccc2nc1C(F)(F)F)c1ccccc1 | 1 (active)
92 | Clc1cccc(CSc2nc3ccncc3[nH]2)c1 | 1 (active)
93 | CN(C=O)CP(=O)(O)CCN1CCCC1=O | 0
94 | COc1ccc2c(-c3ccccc3)cc(SCC(=O)N(C)C3CCS(=O)(=O)C3)nc2c1 (configuration not stated) | 0
95 | Cc1ccccc1OCC(=O)NNC(=S)NC(=O)c1ccco1 | 1 (active)
96 | CC1(C)Cc2nc(NCCN3CCOCC3)c(C#N)cc2CO1 | 0
97 | Cc1ccc(NC(=S)NCc2ccccc2)cc1[N+](=O)[O-] | 1 (active)
98 | CN(C)S(=O)(=O)c1ccc(C(=O)Nc2nnc(-c3ccc4c(c3)CCCC4)o2)cc1 | 0
99 | CCC1CCCCN1C(=S)NC(=O)c1ccc([N+](=O)[O-])cc1 (configuration not stated) | 1 (active)
100 | CCN1C(=O)/C(=C/c2ccc(C)s2)NC1=S | 1 (active)
101 | CNc1nc(Cl)nc(NC(C)(C)C)n1 | 0
102 | Cc1ccc(C)c2[nH]c(=O)c(CN(CCN3CCCC3)C(=O)Nc3ccc(F)cc3)cc12 | -1 (active)
103 | CCCC1COC(Cn2cncn2)(c2ccc(C)cc2)O1 (configuration not stated) | 0
104 | Fc1cccc2sc(Nc3nc4ccccc4s3)nc12 | 0
105 | CCN1CCCC1CNC(=O)C1CCN(Cc2nc(-c3cccc(Br)c3)oc2C)CC1 (configuration not stated) | -1 (active)
106 | CCCCOC(=S)NC(=O)c1sc2ccccc2c1Cl | 1 (active)
107 | O=C(NC(=S)Nc1ccccc1N1CCCC1)c1ccc([N+](=O)[O-])cc1 | 1 (active)
